SMILES strings stand for the structures. This is part of a sample that, as a whole, favours compounds with a hit. Of some 83,000 tested, about 20% had one in any assay.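 Cell lines were cultured in 96-well plates, exposed to a single compound concentration, and assessed for percent growth 48 hours later.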 Values without a mark were called inactive. Activity calls are given as the source filed them. Rule for the calls: active = growth percent below 10; inactive = the rest.

Some test systems named below: HCT-15 colon; HT29 colon; SNB-75 CNS; SNB-19 CNS; U251 CNS; PC-3 prostate; SK-MEL-5 melanoma; UACC-62 melanoma; LOX IMVI melanoma; SK-MEL-28 melanoma; EKVX NSCLC; SN12C renal; UO-31 renal; TK-10 renal; ACHN renal; CAKI-1 renal; A498 renal; CCRF-CEM leukemia; MOLT-4 leukemia.
Holding throughout (assay): NCI-60 one-dose screen, 48 h (100 = growth as untreated, 0 = no growth, -100 = all killed)
Settings in all cases: 10 µM unless noted

For `CCN1CCN(CCCN(C[C@H]2Cc3ccccc3CN2)[C@H]2CCCc3cccnc32)CC1`, the growth was 72.5% in the experiment with HCT-15 colon; 75.2% with HT29 colon; 84.8% in the experiment on SNB-75 CNS; 84.9% in the experiment with SNB-19 CNS; 79.2% with U251 CNS; 77.3% in the experiment with PC-3 prostate. For the same compound, the growth is 97.7% with SK-MEL-5 melanoma; 106% in the experiment with UACC-62 melanoma; 74.3% in the experiment with LOX IMVI melanoma; 108% in the experiment with SK-MEL-28 melanoma; 84% with EKVX NSCLC; 83.8% in the experiment with SN12C renal. Moreover, the growth was 53.2% in the experiment with UO-31 renal; 85.6% in the experiment on TK-10 renal; 87.6% with ACHN renal; 74.4% with CAKI-1 renal; 86.6% in the experiment with A498 renal; 79.6% with CCRF-CEM leukemia. For the same compound, the growth in the experiment with MOLT-4 leukemia is 69.8%.
Regarding `O=C1C=CC2(NN=C(c3ccccc3)N2c2ccccc2)c2cccc(O)c21` (configuration not stated), the growth in the experiment with HCT-15 colon is 16.8%; in the experiment with HT29 colon, 44.3%; in the experiment with SNB-75 CNS it was 19.9%; in the experiment with SNB-19 CNS, 32%; in the experiment on U251 CNS, 11.2%; with PC-3 prostate, 36%. Moreover, the growth with SK-MEL-5 melanoma was -91.5% (active); in the experiment with UACC-62 melanoma it was -50.4% (active); with LOX IMVI melanoma, -5.86% (active); in the experiment on SK-MEL-28 melanoma, 38.2%; with EKVX NSCLC, 57.9%; with SN12C renal, 7.23% (active). Besides, the growth in the experiment on UO-31 renal is 22.1%; in the experiment with TK-10 renal, 91.6%; in the experiment with ACHN renal, 55.2%; with CAKI-1 renal, 81.7%; in the experiment on A498 renal, 103%; in the experiment on CCRF-CEM leukemia, 76.5%. Moreover, the growth in the experiment with MOLT-4 leukemia is 71.7%.
Turning to `C[C@@H](Oc1cc(-c2cnn(C3CCNCC3)c2)cnc1N)c1c(Cl)ccc(F)c1Cl`, the growth is -5.99% (active) in the experiment with HCT-15 colon; -49.4% (active) with HT29 colon; -67.7% (active) with SNB-75 CNS; 3.67% (active) in the experiment with SNB-19 CNS; -71.9% (active) in the experiment with U251 CNS; -5.54% (active) with PC-3 prostate. The growth with SK-MEL-5 melanoma was -99.8% (active); in the experiment with UACC-62 melanoma, -83.5% (active); in the experiment on LOX IMVI melanoma it was -90.8% (active); with SK-MEL-28 melanoma, -84.7% (active); in the experiment with EKVX NSCLC, 0.0738% (active); in the experiment on SN12C renal, -41% (active). Also, the growth in the experiment on UO-31 renal was -73.4% (active); in the experiment on TK-10 renal, -36.2% (active); in the experiment with ACHN renal, -45.9% (active); with CAKI-1 renal, -64.1% (active); in the experiment with A498 renal it was -68.3% (active); in the experiment on CCRF-CEM leukemia, -19.5% (active). In addition, the growth with MOLT-4 leukemia is -34.5% (active).
As for `O=C1C=CC2(NN=C(c3ccccc3)N2c2cccc(Cl)c2)c2cccc(O)c21` (configuration not stated), the growth in the experiment with HCT-15 colon was 23.8%; with HT29 colon, 79.3%; in the experiment with SNB-75 CNS, 57.5%; in the experiment on SNB-19 CNS it was 43.9%; in the experiment with U251 CNS, 24.1%; in the experiment with PC-3 prostate it was 32.7%. Besides, the growth is -54.6% (active) with SK-MEL-5 melanoma; 3.48% (active) in the experiment on UACC-62 melanoma; 3.66% (active) in the experiment on LOX IMVI melanoma; 35.8% with SK-MEL-28 melanoma; 76.2% with EKVX NSCLC; 41.6% in the experiment on SN12C renal. Further, the growth in the experiment with UO-31 renal was 33.3%; in the experiment on TK-10 renal, 118%; in the experiment on ACHN renal, 45.6%; with CAKI-1 renal it was 90.7%; in the experiment with A498 renal, 89.1%; with CCRF-CEM leukemia it was 70.9%. In addition, in the experiment with MOLT-4 leukemia, the growth is 67.6%.
Take `CCOc1ccc(N=C(C)Nc2ccc(OCC)cc2)cc1`: the growth with HCT-15 colon was 92.1%; with HT29 colon, 109%; in the experiment on SNB-75 CNS, 80.5%; in the experiment on SNB-19 CNS it was 99.2%; in the experiment with U251 CNS, 108%; in the experiment on PC-3 prostate, 93.2%. The growth in the experiment on SK-MEL-5 melanoma is 109%; with UACC-62 melanoma, 104%; in the experiment on LOX IMVI melanoma, 102%; with SK-MEL-28 melanoma it was 113%; in the experiment with EKVX NSCLC, 109%; in the experiment on SN12C renal, 102%. In addition, the growth was 82.3% with UO-31 renal; 108% with TK-10 renal; 99.5% in the experiment with ACHN renal; 122% with CAKI-1 renal; 100% in the experiment on A498 renal; 88% in the experiment with CCRF-CEM leukemia. In addition, the growth in the experiment on MOLT-4 leukemia is 93.8%.
Consider `Cc1cn(-c2cc(NC(=O)c3ccc(C)c(Nc4nccc(-c5cnccn5)n4)c3)cc(C(F)(F)F)c2)cn1`, for which the growth in the experiment on HCT-15 colon is 82%; in the experiment on HT29 colon, 19.7%; in the experiment on SNB-75 CNS, 88.2%; with SNB-19 CNS, 74.5%; in the experiment with U251 CNS, 39.8%; in the experiment with PC-3 prostate it was 60.3%. Moreover, the growth was 57.9% in the experiment with SK-MEL-5 melanoma; 26.4% in the experiment on UACC-62 melanoma; 63.3% in the experiment with LOX IMVI melanoma; 31.3% in the experiment with SK-MEL-28 melanoma; 107% with EKVX NSCLC; 56.5% with SN12C renal. Further, the growth in the experiment on UO-31 renal is 62.9%; with TK-10 renal, 102%; in the experiment on ACHN renal, 83.7%; with CAKI-1 renal it was 97.6%; in the experiment on A498 renal, 106%; in the experiment on CCRF-CEM leukemia it was 60.5%. Also, the growth in the experiment with MOLT-4 leukemia is 52.6%.
For the compound `Cn1c(Nc2ccc(C(F)(F)F)cc2)nc2cc(Oc3ccnc(-c4ncc(C(F)(F)F)[nH]4)c3)ccc21`, the growth with HCT-15 colon is 21.4%; in the experiment with HT29 colon it was 6.83% (active); in the experiment on SNB-75 CNS, 61.2%; in the experiment with SNB-19 CNS, 56.6%; with U251 CNS, 46.3%; with PC-3 prostate, 65.8%. Also, the growth is 39% with SK-MEL-5 melanoma; 8.71% (active) in the experiment with UACC-62 melanoma; 34.1% in the experiment on LOX IMVI melanoma; 8.35% (active) in the experiment with SK-MEL-28 melanoma; 57.9% with EKVX NSCLC; 59.8% in the experiment on SN12C renal. Further, the growth is 28.8% in the experiment with UO-31 renal; 95% in the experiment on TK-10 renal; 42.2% in the experiment on ACHN renal; 34.7% in the experiment on CAKI-1 renal; 23.7% in the experiment on A498 renal; 36.6% with CCRF-CEM leukemia. The growth in the experiment on MOLT-4 leukemia is 25.7%.
For `O=C(CNc1nnc(-c2ccc(Cl)cc2)o1)Nc1ccc(-c2nc3ccccc3s2)cc1`, the growth with HCT-15 colon was 89.6%; in the experiment on HT29 colon, 95.7%; in the experiment with SNB-75 CNS, 85.8%; with SNB-19 CNS, 90.6%; in the experiment with U251 CNS, 81.6%; in the experiment with PC-3 prostate, 88.6%. Moreover, the growth is 92.1% in the experiment with SK-MEL-5 melanoma; 86.1% in the experiment on UACC-62 melanoma; -43.1% (active) in the experiment with LOX IMVI melanoma; 117% with SK-MEL-28 melanoma; 104% in the experiment with EKVX NSCLC; 94.5% in the experiment with SN12C renal. Moreover, the growth was 73.3% in the experiment with UO-31 renal; 91.7% in the experiment on TK-10 renal; 112% with ACHN renal; 100% with CAKI-1 renal; 82% in the experiment with A498 renal; 53.3% in the experiment on CCRF-CEM leukemia. Further, the growth in the experiment on MOLT-4 leukemia is 33.2%.

For the origin of these results see PubChem BioAssay (NCI).
